Outcome data for six molecules are collected here from PubChem BioAssay AID652208 (Broad Institute, 2013).

Entries with a potency or affinity are not part of this list. Activity calls are given as the source filed them.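 Rule for the calls: active = Loss of cell signal with fitted half-effect dose at or below twice the top valid tested dose; inconclusive = Poor fit, or flat fit from -70 to -30 percent; inactive = Half-effect above limit, rising signal, or flat within 30 percent.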

This experiment can be described thus: viability loss in HEK293T cells – cell-based, cherry-picks, cytotoxicity control for HIV Vif inhibitor project, dose response (AID 652208). As to conditions: CellTiter-Glo luminescence, 24 h; series mostly up to 26 µM.
As for `CN1CCc2nc3ccc(F)cc3c(C(N)=O)c2C1`, the molecule was called inactive.

In the case of `O=C(Cn1ncc2c3ccccc3n(Cc3cccc(Cl)c3)c2c1=O)N1CCC2(CC1)OCCO2`, the call was inactive.

For the molecule `CC(C)CC(NC(=O)C1CCCCC1)C(=O)N1CCC2(CC1)OCCO2` (stereo unspecified), the molecule was called inactive.

Regarding `O=C(NC1(C(F)(F)F)Oc2ccc(Cl)cc2O1)N1CCC2(CC1)OCCO2` (stereo unspecified), the molecule was called inactive.

As to `CC(Cc1ccc(O)cc1)NCC(O)c1cc(O)cc(O)c1` (stereo unspecified), the molecule was classed as inactive.

Turning to `O=C(Cc1ccccc1)OCC(=O)c1ccc(F)cc1`, the molecule was called inactive.
